In PubChem BioAssay (Tox21) one finds Potency data, which are given here for seven molecules.

Records with an inconclusive call do not appear. Activity calls are given as the source filed them. Unless noted, the call rests on the fitted dose curve.

Experiment [1] can be described thus: Nuclear factor erythroid 2-related factor 2/antioxidant responsive element (Nrf2/ARE) small molecule agonists: qHTS cell viability counter screen in human keratinocytes (AID 1919968; active means well fitted curve in the direction sought with a large enough effect in the repeat runs; an effect the other way counts as inactive or inconclusive; further: nearly all actives have a fitted effect of over 55% in size). The method, boiled down: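 Seed 1,500 KeratinoSens cells per well, then incubate 5 h at 37 C/5% CO2. Add compounds in DMSO and incubate 23 h. Add CellTiter-Fluor, wait 1 h and read fluorescence.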
In general terms: In qHTS, concentration-response curves come from the screen itself.

Experiment [2] can be described thus: Nuclear factor erythroid 2-related factor 2/antioxidant responsive element (Nrf2/ARE) small molecule agonists: luciferase reporter gene qHTS assay in human keratinocytes (AID 1919969). Further: nearly all actives have a fitted effect of over 35% in size. Further: potency means the concentration at half of the fitted maximal effect.
The target of experiment [3] is Gonadotropin-releasing hormone receptor (Homo sapiens) (UniProt P30968). Put plainly: Human gonadotropin-releasing hormone receptor (GnRHR) small molecule agonists, calcium flux assay in GnRHR-HEK293 cells (AID 1920063). Further: nearly all actives have a fitted effect of over 35% in size. The method, boiled down: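 Cells: HEK293 stably expressing human GnRHR. Steps: overnight (18 h) culture, 1 h calcium dye loading at 37 C, compound addition, kinetic fluorescence read at 480/540 nm. Each compound tested at 15 concentrations in triplicate.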
Background: A change in cytosolic calcium serves as a functional read-out for many receptors and channels.

Experiment [4] concerns the target KiSS-1 receptor (Homo sapiens) (UniProt Q969F8). Put plainly: Human kisspeptin (KISS1R) small molecule agonists, calcium flux assay in KISS1R-HEK293 cells (AID 1920064; active means well fitted curve in the direction sought with a large enough effect in the repeat runs; an effect the other way counts as inactive or inconclusive). A digest of the protocol:
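Cells plated and incubated 18 h; dye added, 1 h at 37 C; compounds in DMSO pinned in; signal read at 480/540 nm every second for 3 min. Each compound tested at 15 concentrations in triplicate.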

Experiment [5] is described as follows: G protein-coupled receptor (GPCR) small molecule agonists, calcium flux assay: HEK293 wild type cell line counter screen (AID 1920065). A digest of the protocol:
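Counter-screen of the Tox21 10K library for non-specific calcium release: dye-loaded cells received compounds in DMSO and were monitored by kinetic fluorescence (480/540 nm, 3 min). Fifteen concentrations, run in triplicate.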

A short description of experiment [6]: p53 small molecule agonists, cell-based qHTS assay with rat liver microsomes (AID 1963578). A digest of the protocol: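 p53RE-bla cells, 4,000/well, pre-incubated 5 h, then given compounds plus rat liver microsomes (0.5 mg/mL final) and NADPH (0.5 mg/mL final). Incubation 16 h at 37 C; beta-lactamase reporter read by LiveBLAzer fluorescence after 2 h at room temperature.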

The nature of experiment [7]: p53 small molecule agonists, cell-based qHTS assay with human liver microsomes: qHTS cell viability counter screen (AID 1963579). Further: nearly all actives have a fitted effect of over 45% in size. A digest of the protocol: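 p53RE-bla cells, 4,000/well, dosed 5 hours after plating, with human liver microsomes (0.5 mg/mL final) plus NADPH (0.5 mg/mL final), 16 hours at 37 C. Viability read as CellTiter-Glo luminescence after 30 min at room temperature.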

Experiment [8] is described as follows: p53 small molecule agonists, cell-based qHTS assay with rat liver microsomes: qHTS cell viability counter screen (AID 1963580). Further: nearly all actives have a fitted effect of over 45% in size. A digest of the protocol:
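Intracellular ATP, by CellTiter-Glo luminescence, defines viability. HCT-116 p53RE-bla cells, 4,000 per well, were compound-treated in the presence of rat liver microsomes and NADPH for 16 h at 37 C.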

A short description of experiment [9]: p53 small molecule agonists, cell-based qHTS assay: qHTS cell viability counter screen (AID 1963581). Further: nearly all actives have a fitted effect of over 45% in size. The method, boiled down:
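Cells: HCT-116 with p53 response element-driven beta-lactamase. Treatment: 16 h, 37 C, compounds in DMSO. Read: CellTiter-Glo luminescence after 30 min RT.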

Experiment [10] deals with 5-hydroxytryptamine receptor 2A (Homo sapiens) (UniProt P28223). Put plainly: 5-hydroxytryptamine receptor 2A (HTR2A) small molecule antagonists, cell-based qHTS assay (AID 1963586). Further: nearly all actives have a fitted effect of over 45% in size. A digest of the protocol:
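Antagonist-mode intracellular calcium assay: DOI (4 nM) added after 5 min compound pre-incubation at room temperature to dye-loaded HTR2A-CHO cells. Fluorescence followed for 3 min, sampled every second.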

Experiment [11] shares this target. Put plainly: 5-hydroxytryptamine receptor 2A (HTR2A) small molecule agonists, cell-based qHTS assay (AID 1963587). Further: nearly all actives have a fitted effect of over 30% in size. A digest of the protocol: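 Kinetic calcium-flux fluorescence (2 min, 1 sec intervals) after compound addition in agonist mode. HTR2A-CHO cells were cultured 18 h, then dye-loaded 1 h at 37 C.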
The target in experiment [12] is Muscarinic acetylcholine receptor M1 (Homo sapiens) (UniProt P11229). The experiment is described as follows: Cholinergic receptor muscarinic 1 (CHRM1) small molecule antagonists, cell-based qHTS assay (AID 1963588). Further: nearly all actives have a fitted effect of over 40% in size. Further: potency means the concentration at half of the fitted maximal effect. A digest of the protocol:
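CHRM1-CHO calcium-flux assay, antagonist mode. Cells were seeded 18 h, dye-loaded 1 h at 37 C and given compound for 5 min at RT, then acetylcholine was added at 50nM. FDSS fluorescence was read 3 min; 15 concentrations, three runs.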

For experiment [13] the target is unchanged. The experiment is described as follows: Cholinergic receptor muscarinic 1 (CHRM1) small molecule agonists, cell-based qHTS assay (AID 1963589). Further: nearly all actives have a fitted effect of over 35% in size. A digest of the protocol:
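Agonist-mode qHTS in CHO cells stably carrying human muscarinic M1. Intracellular calcium is tracked by fluorescence every second after compound transfer; each compound runs at 15 concentrations in three independent runs.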

The nature of experiment [14]: cAMP Responsive Elements (CRE) small molecule agonists, cell-based qHTS assay (AID 1963590). A digest of the protocol: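 Agonist mode qHTS in CRE-bla HEK 293T cells: compounds dosed from DMSO for 3 h at 37 C/5% CO2, followed by LiveBLAzer B/G FRET substrate for 2 h at room temperature.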
The nature of experiment [15]: cAMP Responsive Elements (CRE) small molecule antagonists, cell-based qHTS assay (AID 1963591; active means well fitted inhibition curve with a large enough effect in the signal ratio in the repeat runs, not every such curve was filed as active; the % refers to the signal ratio). The method, boiled down: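 Antagonist mode: test compounds are co-incubated with the adenylyl cyclase activator NKH477 (0.25 uM final) on CRE-bla HEK293T cells for 3 h at 37 °C, followed by LiveBLAzer substrate loading.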
The target of experiment [16] is Beta-2 adrenergic receptor (Homo sapiens) (UniProt P07550). The experiment is described as follows: Adrenergic beta2 receptor (ADRB2) small molecule antagonists, cell-based qHTS assay (AID 1963592). Further: series mostly up to about 92 µM; nearly all actives have a fitted effect of over 50% in size. The method, boiled down: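 Cells (CHO, stable ADRB2 overexpression) incubated 18-20hr at 37C; compounds added from DMSO; agonist mix (1nM isoproterenol, 100uM IBMX, 25uM Ro-20-1724) added; 0.5hr RT; d2-cAMP and anti-cAMP-cryptate added; 1hr RT; 665/615 nm read.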

The target in experiment [17] is D(2) dopamine receptor (Homo sapiens) (UniProt P14416). The experiment is described as follows: Dopamine D2 receptor (DRD2) small molecule agonists, cell-based qHTS assay (AID 1963594). Further: nearly all actives have a fitted effect of over 35% in size. The method, boiled down: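 cAMP accumulation in DRD2-HEK293 cells measured by HTRF after 1 h detection; compounds added 10 min before NKH477 (200nM […]) forskolin-analogue stimulation, 30 min at room temperature, with Ro20-1724 present at 0.1 mM final.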

Experiment [18] shares this target. Put plainly: Dopamine D2 receptor (DRD2) small molecule antagonists, cell-based qHTS assay (AID 1963595; active means well fitted inhibition curve with a large enough effect in the signal ratio in the repeat runs, with a control signal flat; the % refers to the signal ratio). A digest of the protocol: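 HTRF cAMP read-out at 665 and 620 nm emission (340 nm excitation). Antagonist mode: compounds were tested against 12 nM quinpirole in DRD2-HEK293 cells, with 200 nM NKH477 raising cAMP and 0.1 mM Ro20-1724 blocking its breakdown.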

Experiment [19] can be described thus: p53 small molecule agonists, cell-based qHTS assay (AID 1963582; active means well fitted activation curve with a large enough effect in the signal ratio in the repeat runs, not every such curve was filed as active; the % refers to the signal ratio). A digest of the protocol: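 Quantitative HTS in p53RE-bla cells: after a 5 h settling period, compounds delivered in DMSO were left on cells for 16 h at 37 C, and reporter induction was measured as fluorescence following 2 h substrate loading.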
In experiment [20] the target is Beta-2 adrenergic receptor (Homo sapiens) (UniProt P07550). Put plainly: Adrenergic beta2 receptor (ADRB2) small molecule agonists, cell-based qHTS assay (AID 1963593).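 Further: CHO cells stably overexpressing human ADRB2.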 A digest of the protocol: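 CHO cells stably over-expressing ADRB2 were plated overnight at 37C, then dosed with compounds plus a stimulation mix containing 100uM IBMX and 25uM Ro-20-1724 for 0.5hr at room temperature. cAMP was measured by HTRF competition, 1hr.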

Sequence of Gonadotropin-releasing hormone receptor (Homo sapiens) (P30968 whole entry, looked up): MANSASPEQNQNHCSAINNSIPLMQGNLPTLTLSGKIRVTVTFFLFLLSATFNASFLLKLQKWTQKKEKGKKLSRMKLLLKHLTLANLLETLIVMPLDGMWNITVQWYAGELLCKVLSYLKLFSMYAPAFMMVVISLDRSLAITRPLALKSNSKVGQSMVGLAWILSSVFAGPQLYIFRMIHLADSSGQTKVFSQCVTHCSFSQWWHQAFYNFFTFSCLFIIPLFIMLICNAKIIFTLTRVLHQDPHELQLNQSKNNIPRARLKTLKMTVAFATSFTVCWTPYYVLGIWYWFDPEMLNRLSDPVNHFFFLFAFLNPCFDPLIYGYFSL
Sequence of Beta-2 adrenergic receptor (Homo sapiens) (P07550 whole entry, looked up): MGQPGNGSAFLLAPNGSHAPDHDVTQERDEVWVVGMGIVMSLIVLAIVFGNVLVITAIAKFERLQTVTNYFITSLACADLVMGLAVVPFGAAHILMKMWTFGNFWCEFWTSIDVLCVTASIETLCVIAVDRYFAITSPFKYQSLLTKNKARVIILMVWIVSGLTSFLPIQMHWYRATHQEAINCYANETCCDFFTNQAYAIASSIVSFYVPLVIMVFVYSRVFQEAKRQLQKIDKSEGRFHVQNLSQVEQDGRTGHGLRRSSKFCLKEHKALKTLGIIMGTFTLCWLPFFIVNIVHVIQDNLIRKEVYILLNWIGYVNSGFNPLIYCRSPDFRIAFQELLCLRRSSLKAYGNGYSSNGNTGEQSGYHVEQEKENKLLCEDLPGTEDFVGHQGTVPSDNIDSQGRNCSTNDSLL
Sequence of 5-hydroxytryptamine receptor 2A (Homo sapiens) (P28223 whole entry, looked up): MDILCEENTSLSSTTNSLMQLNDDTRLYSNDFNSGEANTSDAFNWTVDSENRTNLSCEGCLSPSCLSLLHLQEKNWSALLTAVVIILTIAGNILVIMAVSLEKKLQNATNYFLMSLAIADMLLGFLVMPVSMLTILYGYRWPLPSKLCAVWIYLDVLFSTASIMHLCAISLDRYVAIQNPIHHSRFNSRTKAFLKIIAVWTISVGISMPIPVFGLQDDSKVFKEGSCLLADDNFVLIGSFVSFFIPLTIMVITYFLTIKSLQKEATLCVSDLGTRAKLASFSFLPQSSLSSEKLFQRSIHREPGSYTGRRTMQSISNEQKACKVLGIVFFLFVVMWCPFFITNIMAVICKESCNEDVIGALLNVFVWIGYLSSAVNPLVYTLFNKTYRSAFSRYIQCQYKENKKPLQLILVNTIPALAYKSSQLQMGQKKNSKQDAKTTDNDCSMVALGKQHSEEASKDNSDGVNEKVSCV
Sequence of D(2) dopamine receptor (Homo sapiens) (P14416 whole entry, looked up): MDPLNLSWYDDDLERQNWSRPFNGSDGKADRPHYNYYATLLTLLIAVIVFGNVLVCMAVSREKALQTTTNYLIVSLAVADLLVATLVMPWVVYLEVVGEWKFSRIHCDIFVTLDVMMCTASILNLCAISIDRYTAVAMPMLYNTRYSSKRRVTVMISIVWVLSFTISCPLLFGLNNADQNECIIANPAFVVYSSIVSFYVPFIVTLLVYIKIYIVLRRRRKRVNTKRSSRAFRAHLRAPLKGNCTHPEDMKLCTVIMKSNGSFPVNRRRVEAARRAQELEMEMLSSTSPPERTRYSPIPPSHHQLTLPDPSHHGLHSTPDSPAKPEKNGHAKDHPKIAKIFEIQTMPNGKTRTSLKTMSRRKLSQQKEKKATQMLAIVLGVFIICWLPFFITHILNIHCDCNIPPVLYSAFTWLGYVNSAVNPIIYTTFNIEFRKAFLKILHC
Sequence of KiSS-1 receptor (Homo sapiens) (Q969F8 whole entry, looked up): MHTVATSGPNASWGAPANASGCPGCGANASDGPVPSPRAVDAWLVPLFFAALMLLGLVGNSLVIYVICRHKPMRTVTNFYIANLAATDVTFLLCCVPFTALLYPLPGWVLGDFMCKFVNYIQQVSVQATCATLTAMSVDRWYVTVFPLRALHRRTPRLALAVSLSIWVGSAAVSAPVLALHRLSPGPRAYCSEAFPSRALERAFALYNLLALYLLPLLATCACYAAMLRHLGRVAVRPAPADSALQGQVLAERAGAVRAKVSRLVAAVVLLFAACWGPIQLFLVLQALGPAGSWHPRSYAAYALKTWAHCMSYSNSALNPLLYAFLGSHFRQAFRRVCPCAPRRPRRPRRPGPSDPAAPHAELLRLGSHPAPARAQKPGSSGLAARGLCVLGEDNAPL
Sequence of Muscarinic acetylcholine receptor M1 (Homo sapiens) (P11229 whole entry, looked up): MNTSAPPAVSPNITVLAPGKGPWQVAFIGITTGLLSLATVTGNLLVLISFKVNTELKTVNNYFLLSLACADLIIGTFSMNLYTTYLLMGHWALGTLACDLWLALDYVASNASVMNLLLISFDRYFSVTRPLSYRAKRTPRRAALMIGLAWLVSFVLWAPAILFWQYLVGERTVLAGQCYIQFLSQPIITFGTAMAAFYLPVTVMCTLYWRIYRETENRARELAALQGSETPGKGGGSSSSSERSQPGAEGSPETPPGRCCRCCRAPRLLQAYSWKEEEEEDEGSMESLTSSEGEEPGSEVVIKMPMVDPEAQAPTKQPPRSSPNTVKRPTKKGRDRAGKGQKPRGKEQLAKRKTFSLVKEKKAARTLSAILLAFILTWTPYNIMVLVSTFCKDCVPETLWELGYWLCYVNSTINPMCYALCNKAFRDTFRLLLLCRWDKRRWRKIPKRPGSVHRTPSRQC

On to `O[Si](c1ccccc1)(c1ccccc1)c1ccccc1`, for which the Potency entry in experiment [1], in experiment [2], in experiment [3], in experiment [4], in experiment [5] and in experiment [6] was “inactive” throughout. The Potency result in [7], in experiment [8], in [9], in experiment [10], in [11] and in experiment [12] was “inactive” throughout. Besides, the Potency result in experiment [13], in experiment [14], in experiment [15], in experiment [16], in experiment [17] and in experiment [18] was “inactive” each time.

In the case of `O=C1NCCN1`, the Potency result in experiment [1], in experiment [2], in experiment [3], in experiment [4], in [5] and in experiment [6] was “inactive” in each case. Also, the Potency result in experiment [7], in experiment [8], in experiment [9], in experiment [19], in experiment [10] and in [11] was “inactive” throughout. In addition, the Potency entry in [12], in experiment [13], in [14], in [15], in [16] and in experiment [17] was “inactive” each time. Besides, in experiment [18], the Potency result was “inactive”.

For the molecule `CCCCCCCCCCCCN(CCCCCCCCCCCC)CCCCCCCCCCCC`, the Potency entry in experiment [1], in experiment [2], in experiment [3], in [4], in experiment [5] and in [6] was “inactive” in each case. Moreover, the Potency entry in experiment [7], in experiment [8], in experiment [9], in experiment [19], in experiment [10] and in [11] was “inactive” each time. For the same molecule, the Potency result in experiment [12], in experiment [14], in [16], in experiment [20], in [17] and in [18] was “inactive” in each case.

Turning to `O=[N+]([O-])c1cc[n+]([O-])cc1`, the Potency result in experiment [1], in experiment [3], in [4], in [5], in experiment [6] and in [7] was “inactive” each time. For the same molecule, the Potency entry in experiment [8], in experiment [9], in experiment [19], in experiment [10], in experiment [12] and in [13] was “inactive” in each case. Further, the Potency result in experiment [14], in [15], in experiment [20], in experiment [17] and in experiment [18] was “inactive” in each case. Besides, in experiment [2], the Potency was 61.1 µM (active).

As for `O=C1c2ccccc2Cc2ccccc21`, the Potency entry in experiment [1], in [3], in [4], in experiment [5], in experiment [6] and in [7] was “inactive” throughout. Besides, the Potency result in [8], in experiment [9], in [19], in experiment [11], in [13] and in experiment [16] was “inactive” throughout. The Potency result in experiment [18] is “inactive”. Further, in experiment [2], the Potency was 61.6 µM (active).

As to `CC1(C)C(=O)NC(=O)N1CO`, the Potency result in [1], in experiment [2], in experiment [3], in [4], in experiment [5] and in [6] was “inactive” throughout. Also, the Potency result in experiment [7], in [8], in [9], in experiment [19], in experiment [10] and in [11] was “inactive” in each case. For the same molecule, the Potency entry in experiment [12], in experiment [13], in experiment [14], in experiment [15], in [20] and in experiment [17] was “inactive” each time. Also, the Potency entry in experiment [18] is “inactive”.

Turning to `CCOC(=O)NCCOc1ccc(Oc2ccccc2)cc1`, the Potency result in experiment [1], in [2], in [3], in [4], in experiment [5] and in [6] was “inactive” in each case. In addition, the Potency result in experiment [7], in [8], in experiment [9], in experiment [10], in experiment [11] and in experiment [14] was “inactive” throughout. Besides, the Potency result in experiment [20], in [17] and in experiment [18] was “inactive” throughout. Moreover, in experiment [12], the Potency is 29.8 µM (active).
